Measurements published in PubChem BioAssay (NCATS).
Records with an inconclusive call do not appear. Entries that show only a call come without a potency. Activity calls are given as the source filed them. Unless noted, calls follow the shape of the dose curve; as a rule, active = well fitted curve in the direction sought with a large enough effect; inconclusive = small, poorly fitted or top-dose-only effect, or another doubt; inactive = no such curve, though single readings can be large; an effect the other way counts as inactive or inconclusive.

What was measured:
[1] = target: Calcium and integrin-binding protein 1 (Homo sapiens) (UniProt Q99828); assay: Primary qHTS for Identification of Calcium Integrin Binding Protein 1 (CIB1) Competitor (AID 1508620); settings: CIB1-GST / FITC-alphaIIb peptide fluorescence polarization; series mostly up to 57.7 µM;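 also: GST tagged CIB1 binding a fluorescein labelled alphaIIb integrin peptide tracer; top concentration of the series differs between compounds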
Summary of the method: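 CIB1-GST (1 uM final) and compound incubated 15 min at room temperature before adding FITC-alphaIIb peptide tracer (100 nM final). Competition for binding read by fluorescence polarization (ex 480, em 540) after another 15 min at room temperature.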

[2] = target: Cytochrome P450 2C9 (Homo sapiens) (UniProt P11712); assay: Cytochrome P450 family 2 subfamily C member 9 (CYP2C9) small molecule antagonists: luciferase biochemical (cell-free) qHTS assay (AID 1645842; active = well fitted curve in the direction sought with a large enough effect in the repeat runs; an effect the other way counts as inactive or inconclusive; also: nearly all actives have a fitted effect of over 55% in size; also: potency is read from the fitted curve at half-maximal effect); settings: P450-Glo CYP2C9 enzyme assay, luciferin luminescence; series mostly up to 57.4 µM
Summary of the method: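 P450-Glo CYP2C9 system: proluciferin substrate with enzyme in mix containing 0.4% BSA, 10 min at room temperature, then NADPH regeneration solution added and incubated 1 h at 37C. Detection reagent stopped reaction; luminescence read after 20 min as RLU.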

[3] = Primary qHTS for inhibitors of nuclear receptor binding SET domain protein 2 (NSD2) in an isogenic RCH-ACV NSD2 p.E1099K mutant (9B) (AID 1645876); settings: RCH-ACV NSD2 E1099K (9B) viability, CellTiter-Glo, 72 h; series mostly up to 44.9 µM; also: nearly all actives have a fitted effect of over 70% in size; also: potency is read from the fitted curve at half-maximal effect
[4] = Primary qHTS for inhibitors of nuclear receptor binding SET domain protein 2 (NSD2) in an RCH-ACV wild type WT cells (2C) (AID 1645877); settings: RCH-ACV (leukaemia line) NSD2 WT (2C) viability, CellTiter-Glo, 72 h; series mostly up to 44.9 µM; also: nearly all actives have a fitted effect of over 70% in size; also: potency is read from the fitted curve at half-maximal effect
[5] = target: N-terminal Xaa-Pro-Lys N-methyltransferase 1 (Homo sapiens) (UniProt Q9BV86); assay: Confirmatory qHTS for Inhibitors of N-terminal methyltransferase 1 (NTMT1): MTaseGlo Assay (AID 1645874); settings: NTMT1 enzyme, MTase-Glo SAH luminescence; series mostly up to 51.5 µM;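 also: luminescence from SAH made as NTMT1 methylates SPKRIA peptide using SAM; nearly all actives have a fitted effect of over 65% in size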
Summary of the method: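 Inhibition was derived from luminescence after SAH-to-ATP conversion, scaled between no-enzyme and DMSO wells, then fitted by 4-parameter Hill. Conditions: 125 nM NTMT1, 100 uM SAM, 1 uM SPKRIA, 30 min RT.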

Chain of Cytochrome P450 2C9 (Homo sapiens) (P11712 whole entry, looked up): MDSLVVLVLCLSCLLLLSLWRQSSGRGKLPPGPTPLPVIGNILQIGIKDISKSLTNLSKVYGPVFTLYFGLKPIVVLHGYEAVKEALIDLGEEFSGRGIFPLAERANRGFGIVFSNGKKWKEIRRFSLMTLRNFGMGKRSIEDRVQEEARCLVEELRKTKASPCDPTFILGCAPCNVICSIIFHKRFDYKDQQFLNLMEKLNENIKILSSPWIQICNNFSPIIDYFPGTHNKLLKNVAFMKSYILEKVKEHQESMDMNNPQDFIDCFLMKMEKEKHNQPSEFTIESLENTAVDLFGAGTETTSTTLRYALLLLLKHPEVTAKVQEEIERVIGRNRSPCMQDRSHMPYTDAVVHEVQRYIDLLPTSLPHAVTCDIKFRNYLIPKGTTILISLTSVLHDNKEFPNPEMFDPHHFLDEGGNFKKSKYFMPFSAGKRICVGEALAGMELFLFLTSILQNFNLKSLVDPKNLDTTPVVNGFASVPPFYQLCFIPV
Chain of Calcium and integrin-binding protein 1 (Homo sapiens) (Q99828 whole entry, looked up): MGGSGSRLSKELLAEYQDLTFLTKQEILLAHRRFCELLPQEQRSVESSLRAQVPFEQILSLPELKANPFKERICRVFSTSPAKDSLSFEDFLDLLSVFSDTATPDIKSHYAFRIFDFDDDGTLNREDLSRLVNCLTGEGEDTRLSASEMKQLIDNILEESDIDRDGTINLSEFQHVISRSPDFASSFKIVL
Chain of N-terminal Xaa-Pro-Lys N-methyltransferase 1 (Homo sapiens) (Q9BV86 whole entry, looked up): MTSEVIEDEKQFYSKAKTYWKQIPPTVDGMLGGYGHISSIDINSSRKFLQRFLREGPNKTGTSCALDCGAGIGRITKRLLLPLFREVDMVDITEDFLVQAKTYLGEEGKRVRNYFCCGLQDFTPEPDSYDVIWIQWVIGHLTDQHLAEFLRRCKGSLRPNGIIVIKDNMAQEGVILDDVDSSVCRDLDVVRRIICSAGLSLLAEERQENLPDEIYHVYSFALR

Structure (SMILES) | Potency [1] | Potency [2] | Potency [3] | Potency [4] | Potency [5]
Cc1cc(C(=O)N2Cc3cnn(C)c3Nc3ccccc32)ccc1CNC(=O)N1CCN(Cc2cc(O)cc(O)c2)CC1 | inactive | 2.39 µM (active) | inactive | inactive | 
O=C(CC1CC(c2ccc(F)cc2F)=NO1)N1CCOCC1 (configuration not stated) | inactive | inactive | inactive | inactive | 
O=C(O)c1ccnc2cc(-c3nc4ccccc4n3CCN3CCCCC3)sc12 | inactive |  | inactive |  | inactive
Nc1nc(COC(=O)c2ccc([N+](=O)[O-])cc2)nc(Nc2ccccc2)n1 | inactive | 21.3 µM (active) | inactive | inactive | 
CC1(C)[C@H]2C[C@H](C/C=C\CCCC(=O)O)[C@@H](NC(=O)c3csc4ccc(O)cc34)[C@@H]1C2 | inactive | 1.34 µM (active) | inactive | inactive | 
O=C(Nc1cc(-c2ccccc2)nn1-c1ccccc1)c1ccc([N+](=O)[O-])cc1 | inactive | 1.51 µM (active) | inactive | inactive | 
COc1cn(-c2ccc(-n3cccn3)cc2F)nc(-c2ccnn2-c2ccccc2)c1=O | inactive | 15.1 µM (active) | inactive | inactive | 
COc1ccc(CCc2nc3cc(-c4c(C)noc4C)ccc3n2C[C@H](C)N2CCOCC2)cc1Cl | inactive | 15.1 µM (active) | 3.65 µM (active) | 2.58 µM (active) | 
Cc1ccc(Cl)cc1N(CC(=O)Nc1c(F)cccc1F)S(C)(=O)=O | inactive | 1.2 µM (active) | inactive | inactive | 
CCCN1CCC[C@@H](c2cccc(S(C)(=O)=O)c2)C1 | inactive | inactive | inactive | inactive | 
O=C(N[C@H](Cc1ccccc1)C(=O)O)c1sc2cc(F)ccc2c1Cl | inactive | 16.9 µM (active) | inactive | inactive | 
COC(=O)[C@H](Cc1ccc([N+](=O)[O-])cc1)NC(=O)c1cccc2ccccc12 | inactive | 3.79 µM (active) | inactive | inactive | 
O=C(c1c2ccccc2cc2ccccc12)N1CCC(N2CCC[C@@H](C(=O)N3CCOCC3)C2)CC1 | inactive | inactive | inactive | inactive | 
COc1cccc(OC)c1-c1ccc(C[C@H](NC(=O)c2c(Cl)cccc2Cl)C(=O)O)cc1 | inactive | 13.5 µM (active) | inactive | inactive | 
O=C(O)[C@H](Cc1ccccc1)Oc1ccc(-c2ccccc2)cc1 | inactive | 9.52 µM (active) | inactive | inactive | 
O=C(NCC(=O)N1CCCC1)Nc1ccc2ccccc2c1 | inactive | inactive | inactive | inactive | 
COc1ccc2[nH]c(S(=O)Cc3ncc(C)c(OC)c3C)nc2c1 (configuration not stated) | inactive |  | inactive |  | 
CCCN(CCN1CCN(c2ccccc2OC)CC1)C1CCc2ncsc2C1 (configuration not stated) | inactive | inactive | inactive | inactive | 
Nc1ncnc2c1c(COc1cccc(Cl)c1)nn2C1CCOCC1 | inactive | 12 µM (active) | 14.8 µM (active) | 16.6 µM (active) | 
N[C@@H](CCNCc1ccc(Cl)cc1)C(=O)N1CCCCC1 | inactive | inactive | inactive | inactive | 
COc1ccc(NC(=O)c2ccc(-c3ccc(C(N)=O)cc3C)cc2)cc1N1CCN(C)CC1 | inactive | inactive |  | 14.5 µM (active) | 
CCOC(=O)C1=C(N)Oc2ccc(Cl)cc2C1C(C#N)C(=O)OCC (configuration not stated) | inactive | 10.7 µM (active) | inactive | inactive | 
CS(=O)(=O)c1ccccc1N1CCN(c2nc3c(c(=O)[nH]2)CSCC3)CC1 | inactive | 8.49 µM (active) | inactive | inactive | 
N#Cc1cc(-c2n[nH]c(-c3ccncc3)n2)ccn1 | inactive | 1.51 µM (active) | inactive | inactive | 
